Measured values published in the supplement of paper PMC10849652.
Of roughly 8,800 targets only a part is listed; those with a hit were picked by preference. About 0.5% of all pairs of compound and target were hits. Values without a mark were called inactive.

What was measured:
Experiment in all cases: log2 fold change, soluble protein after heating vs DMSO (PISA); higher = thermal stabilisation; K562 lysate, 10 uM; active = over 0.2 and 3.5 SD of the protein, either way, in both replicates (recomputed)
erlotinib = compound: C#Cc1cccc(Nc2ncnc3cc(OCCOC)c(OCCOC)cc23)c1 [erlotinib]
Summary of the method: (§1)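 The values are log-two fold changes in thermal stability compared with solvent controls and come from duplicates. They were obtained by TMTpro 16plex LC-MS/MS, with channel sums equalised, on the supernatant after 21,000xg for 90 min. That supernatant came from crude K562 extract at 1 mg/mL protein treated with 10 μM compound for 30 min, heated for 3 min across 48°C-58°C, pooled and brought to 0.5% NP-40 at 4°C.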

[1] = compound: C/C(=N\NC(=O)C1=CC(=CC=C1)S(=O)(=O)N2CCOCC2)/C3=C(C=CC(=C3)Cl)O
Summary of the method: as §1

[2] = compound: C1=CC(=CC=C1C2=NC3=C(N2)C=C(C=C3)C(=O)N)OC4=CC=C(C=C4)Cl
Summary of the method: as §1

[3] = compound: C1=CC2=C(C=CC(=C2)/C=C\3/C(=O)NC(=NCC4=CC=CS4)S3)N=C1
Summary of the method: as §1

[4] = compound: C1=CC2=NC=CN=C2C=C1/C=C/3\C(=O)NC(=O)S3
Summary of the method: as §1

[5] = compound: C1=CC=C(C=C1)C2=NC(=C(N2)C3=CC=NC=C3)C4=CC(=C(C=C4)Cl)O
Summary of the method: as §1

[6] = compound: C1=CC=C2C(=C1)C3=NNC4=CC=CC(=C43)C2=O
Summary of the method: as §1

[7] = compound: C1CCN(C1)C(=O)NC2=CC=CC(=C2)NC3=NC=C(C(=N3)NCCC4=CN=CN4)Br
Summary of the method: as §1

[8] = compound: C1CN(CCC1(CC2=CC=C(C=C2)Cl)N)C3=NC=NC4=C3C=CN4
Summary of the method: as §1

IRAK-1-4 Inhibitor I = compound: C1COCCN1CCN2C3=CC=CC=C3N=C2NC(=O)C4=CC(=CC=C4)[N+](=O)[O-] [IRAK-1-4 Inhibitor I]
Summary of the method: as §1

UniProt O94768, sequence (O94768 whole entry, looked up): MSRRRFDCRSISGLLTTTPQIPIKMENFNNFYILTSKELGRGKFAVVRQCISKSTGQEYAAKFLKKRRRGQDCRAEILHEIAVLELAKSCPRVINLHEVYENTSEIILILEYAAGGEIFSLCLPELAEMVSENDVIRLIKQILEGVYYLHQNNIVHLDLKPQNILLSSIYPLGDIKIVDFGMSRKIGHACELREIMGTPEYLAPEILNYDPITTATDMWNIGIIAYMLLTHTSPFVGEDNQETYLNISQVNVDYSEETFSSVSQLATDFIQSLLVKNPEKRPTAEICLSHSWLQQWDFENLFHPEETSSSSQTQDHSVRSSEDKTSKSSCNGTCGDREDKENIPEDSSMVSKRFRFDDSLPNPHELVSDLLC
UniProt O00161, sequence (O00161 whole entry, looked up): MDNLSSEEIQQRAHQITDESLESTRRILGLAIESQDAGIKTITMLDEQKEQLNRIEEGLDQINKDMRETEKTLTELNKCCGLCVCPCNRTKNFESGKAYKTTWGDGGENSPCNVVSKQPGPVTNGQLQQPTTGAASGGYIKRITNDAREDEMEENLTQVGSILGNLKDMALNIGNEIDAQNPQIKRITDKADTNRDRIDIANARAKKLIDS
UniProt Q9UQE7, sequence (Q9UQE7 whole entry, looked up): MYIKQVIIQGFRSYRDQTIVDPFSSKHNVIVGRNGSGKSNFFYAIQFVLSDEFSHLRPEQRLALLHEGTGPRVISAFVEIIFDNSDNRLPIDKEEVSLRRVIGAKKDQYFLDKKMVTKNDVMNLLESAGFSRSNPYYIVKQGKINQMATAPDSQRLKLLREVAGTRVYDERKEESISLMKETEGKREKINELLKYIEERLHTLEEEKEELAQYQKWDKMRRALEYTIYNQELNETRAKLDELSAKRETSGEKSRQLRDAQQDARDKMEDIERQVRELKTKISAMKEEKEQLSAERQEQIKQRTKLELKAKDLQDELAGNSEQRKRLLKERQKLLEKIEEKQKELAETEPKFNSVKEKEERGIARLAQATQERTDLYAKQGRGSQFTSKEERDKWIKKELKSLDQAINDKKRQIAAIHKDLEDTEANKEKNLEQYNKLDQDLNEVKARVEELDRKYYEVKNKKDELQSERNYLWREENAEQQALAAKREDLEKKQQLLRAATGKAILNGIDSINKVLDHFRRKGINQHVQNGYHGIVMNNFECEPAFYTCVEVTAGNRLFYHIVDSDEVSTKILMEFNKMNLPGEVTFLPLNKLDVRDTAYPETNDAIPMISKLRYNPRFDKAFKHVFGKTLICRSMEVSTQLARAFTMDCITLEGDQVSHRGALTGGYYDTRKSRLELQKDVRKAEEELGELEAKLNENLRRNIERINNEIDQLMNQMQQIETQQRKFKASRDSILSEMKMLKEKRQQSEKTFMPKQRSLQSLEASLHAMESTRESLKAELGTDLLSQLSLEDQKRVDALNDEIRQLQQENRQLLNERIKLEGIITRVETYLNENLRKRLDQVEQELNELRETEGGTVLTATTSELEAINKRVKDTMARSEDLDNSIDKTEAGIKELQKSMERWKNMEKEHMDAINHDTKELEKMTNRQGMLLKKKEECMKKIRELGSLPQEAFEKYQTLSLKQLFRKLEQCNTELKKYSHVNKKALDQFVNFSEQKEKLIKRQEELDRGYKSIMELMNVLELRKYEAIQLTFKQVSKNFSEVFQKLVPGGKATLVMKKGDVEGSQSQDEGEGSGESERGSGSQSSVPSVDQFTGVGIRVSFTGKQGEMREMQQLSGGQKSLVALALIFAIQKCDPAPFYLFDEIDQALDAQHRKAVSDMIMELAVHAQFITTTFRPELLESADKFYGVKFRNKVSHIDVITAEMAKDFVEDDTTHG
UniProt Q13309, sequence (Q13309 whole entry, looked up): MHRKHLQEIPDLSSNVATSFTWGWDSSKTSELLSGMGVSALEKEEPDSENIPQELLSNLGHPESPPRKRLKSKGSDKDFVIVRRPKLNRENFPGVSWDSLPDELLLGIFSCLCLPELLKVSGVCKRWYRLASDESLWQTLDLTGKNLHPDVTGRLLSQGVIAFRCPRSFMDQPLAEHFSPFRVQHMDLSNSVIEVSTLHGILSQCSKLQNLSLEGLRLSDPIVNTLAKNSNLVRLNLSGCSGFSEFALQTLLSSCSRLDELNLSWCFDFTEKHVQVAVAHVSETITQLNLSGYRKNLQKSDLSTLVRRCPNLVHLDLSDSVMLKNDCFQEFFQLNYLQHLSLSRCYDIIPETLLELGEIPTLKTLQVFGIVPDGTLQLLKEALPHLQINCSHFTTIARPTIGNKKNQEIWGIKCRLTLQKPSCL
UniProt Q96H72, sequence (Q96H72 whole entry, looked up): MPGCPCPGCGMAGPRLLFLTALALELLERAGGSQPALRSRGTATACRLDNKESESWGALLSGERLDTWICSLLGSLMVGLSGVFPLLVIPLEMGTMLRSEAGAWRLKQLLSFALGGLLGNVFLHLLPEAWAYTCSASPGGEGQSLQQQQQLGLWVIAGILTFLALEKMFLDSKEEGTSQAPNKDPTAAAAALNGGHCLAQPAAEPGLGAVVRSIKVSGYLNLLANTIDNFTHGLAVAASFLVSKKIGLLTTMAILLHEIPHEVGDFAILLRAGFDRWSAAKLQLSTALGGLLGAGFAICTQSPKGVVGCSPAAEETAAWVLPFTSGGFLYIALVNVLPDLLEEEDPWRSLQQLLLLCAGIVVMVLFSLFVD
UniProt P12931, sequence (P12931 whole entry, looked up): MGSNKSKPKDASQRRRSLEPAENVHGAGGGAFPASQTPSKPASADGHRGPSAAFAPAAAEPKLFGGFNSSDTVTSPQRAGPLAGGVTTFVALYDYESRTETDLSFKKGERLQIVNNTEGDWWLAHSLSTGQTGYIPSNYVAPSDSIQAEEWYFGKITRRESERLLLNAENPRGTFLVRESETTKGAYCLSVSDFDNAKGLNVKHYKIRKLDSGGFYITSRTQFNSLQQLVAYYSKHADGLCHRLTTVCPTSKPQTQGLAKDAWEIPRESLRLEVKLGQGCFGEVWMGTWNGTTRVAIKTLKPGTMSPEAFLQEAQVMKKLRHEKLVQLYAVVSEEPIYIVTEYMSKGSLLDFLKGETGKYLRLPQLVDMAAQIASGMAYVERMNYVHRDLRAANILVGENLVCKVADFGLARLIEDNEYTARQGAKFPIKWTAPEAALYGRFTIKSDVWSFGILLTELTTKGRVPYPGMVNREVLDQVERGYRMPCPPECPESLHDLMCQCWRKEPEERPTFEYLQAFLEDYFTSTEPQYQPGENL
UniProt Q9NP59, sequence (Q9NP59 whole entry, looked up): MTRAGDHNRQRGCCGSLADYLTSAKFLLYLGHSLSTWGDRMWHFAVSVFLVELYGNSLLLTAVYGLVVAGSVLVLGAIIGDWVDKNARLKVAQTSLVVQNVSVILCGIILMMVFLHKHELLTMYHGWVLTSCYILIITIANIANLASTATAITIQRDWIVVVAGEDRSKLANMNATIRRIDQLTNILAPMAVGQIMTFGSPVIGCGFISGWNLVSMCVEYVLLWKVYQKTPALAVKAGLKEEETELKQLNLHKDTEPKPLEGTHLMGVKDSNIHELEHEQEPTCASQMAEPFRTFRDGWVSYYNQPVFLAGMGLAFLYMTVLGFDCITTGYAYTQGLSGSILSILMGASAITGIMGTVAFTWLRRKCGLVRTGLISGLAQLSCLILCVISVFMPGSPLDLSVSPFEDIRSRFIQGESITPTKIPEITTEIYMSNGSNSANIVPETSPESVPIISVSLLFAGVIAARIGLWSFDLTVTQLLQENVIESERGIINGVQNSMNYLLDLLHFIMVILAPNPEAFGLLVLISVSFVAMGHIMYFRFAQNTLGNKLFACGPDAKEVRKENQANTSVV
UniProt O75182, sequence (O75182 whole entry, looked up): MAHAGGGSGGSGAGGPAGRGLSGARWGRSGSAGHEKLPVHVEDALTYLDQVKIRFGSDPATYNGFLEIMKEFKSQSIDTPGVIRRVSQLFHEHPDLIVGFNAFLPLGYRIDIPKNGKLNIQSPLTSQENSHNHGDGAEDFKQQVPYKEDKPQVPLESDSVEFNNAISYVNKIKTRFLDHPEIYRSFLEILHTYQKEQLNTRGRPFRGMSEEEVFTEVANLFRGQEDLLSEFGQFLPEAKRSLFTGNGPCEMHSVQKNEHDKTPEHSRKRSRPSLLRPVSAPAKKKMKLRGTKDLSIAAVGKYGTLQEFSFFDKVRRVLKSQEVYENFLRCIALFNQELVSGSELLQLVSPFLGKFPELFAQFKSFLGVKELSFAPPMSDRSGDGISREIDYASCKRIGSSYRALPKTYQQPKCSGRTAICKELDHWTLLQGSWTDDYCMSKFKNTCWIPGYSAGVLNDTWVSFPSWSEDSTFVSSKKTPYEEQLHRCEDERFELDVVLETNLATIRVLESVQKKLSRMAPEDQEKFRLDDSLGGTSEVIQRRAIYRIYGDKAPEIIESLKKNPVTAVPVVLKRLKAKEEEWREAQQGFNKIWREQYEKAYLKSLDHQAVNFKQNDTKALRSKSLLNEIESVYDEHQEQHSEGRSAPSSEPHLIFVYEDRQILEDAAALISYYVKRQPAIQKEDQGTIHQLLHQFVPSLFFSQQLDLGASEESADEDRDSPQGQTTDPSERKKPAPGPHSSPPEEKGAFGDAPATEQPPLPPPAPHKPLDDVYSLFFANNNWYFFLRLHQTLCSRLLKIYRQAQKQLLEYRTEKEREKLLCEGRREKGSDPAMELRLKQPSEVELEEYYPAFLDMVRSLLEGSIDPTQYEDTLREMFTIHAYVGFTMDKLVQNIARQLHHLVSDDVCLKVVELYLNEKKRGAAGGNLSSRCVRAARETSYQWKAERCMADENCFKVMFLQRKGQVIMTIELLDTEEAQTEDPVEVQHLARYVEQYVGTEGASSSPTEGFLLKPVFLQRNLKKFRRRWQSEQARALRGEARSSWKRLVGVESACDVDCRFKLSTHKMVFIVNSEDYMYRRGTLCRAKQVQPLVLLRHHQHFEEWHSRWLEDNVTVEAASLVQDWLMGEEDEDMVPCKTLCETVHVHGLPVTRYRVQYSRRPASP
UniProt Q96EX1, sequence (Q96EX1 whole entry, looked up): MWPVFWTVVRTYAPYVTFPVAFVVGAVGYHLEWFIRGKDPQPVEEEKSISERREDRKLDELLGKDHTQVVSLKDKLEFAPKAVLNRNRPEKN

Target	log2 fold change (erlotinib)	log2 fold change [1]	log2 fold change [2]	log2 fold change [3]	log2 fold change [4]	log2 fold change [5]	log2 fold change [6]	log2 fold change [7]	log2 fold change [8]	log2 fold change (IRAK-1-4 Inhibitor I)
SMC3 (UniProt Q9UQE7)	-0.01	0.018	-0.004	0.018	-0.013	0.002	0.023	-0.007	-0.016	-0.009
SKA1 (UniProt Q96BD8)	-0.029	-0.015	0.029	0.072	-0.062	0.065	-0.06	0.02	-0.094	0.013
SLC25A32 (UniProt Q9H2D1)	0.035	0.02	-0.062	0.011	-0.013	-0.027	0.056	0.018	-0.002	0.029
STK25 (UniProt O00506)	0.037	-0.04	-0.038	0.021	0.012	0.031	0.317 (active)	0.052	-0.022	-0.001
SMAD9 (UniProt O15198)	0.005	0.048	-0.037	0.007	0.018	0.053	0.017	-0.048	-0.059	0
SMIM12 (UniProt Q96EX1)	0.048	-0.105	-0.024	-0.042	-0.026	0.024	-0.009	0.075	0.008	-0.009
STK39 (UniProt Q9UEW8)	0.006	0.08	-0.001	-0.014	-0.03	0	-0.133	-0.004	-0.013	-0.003
SLC27A4 (UniProt Q6P1M0)	0.022	0.01	-0.023	0.052	0.063	-0.009	0.041	0.015	0.084	-0.003
SLCO4A1 (UniProt Q96BD0)	–	–	–	–	0.08	–	–	–	–	–
SNAPC2 (UniProt Q13487)	0.131	–	0.022	–	-0.21	0.087	–	–	–	-0.166
STK26 isoform 3 (UniProt Q9P289)	–	–	–	–	–	–	–	0.272	-0.045	–
SMPD2 (UniProt O60906)	-1.38 (active)	–	-0.551	–	–	-0.112	–	-0.024	0.022	0.065
SMARCA4 isoform 4 (UniProt P51532)	0.052	–	0.178	–	–	0.127	–	0.112	-0.076	-0.101
SLC39A13 (UniProt Q96H72)	0.344	–	0.063	–	–	-0.252	–	–	–	-0.025
STK17B (UniProt O94768)	-0.041	–	-0.341	–	–	-0.022	–	–	–	-0.065
SMC4 (UniProt C9JJ64)	–	–	–	–	-0.013	–	–	–	–	–
STK38L (UniProt Q9Y2H1)	-0.001	–	-0.163	–	–	0.113	–	-0.027	0.11	0.011
SLC40A1 (UniProt Q9NP59)	0.188	-0.035	0.233	0.042	–	-0.052	-0.122	-0.015	0.05	0.048

Target	log2 fold change (erlotinib)	log2 fold change [1]	log2 fold change [2]	log2 fold change [3]	log2 fold change [4]	log2 fold change [5]	log2 fold change [6]	log2 fold change [7]	log2 fold change [8]	log2 fold change (IRAK-1-4 Inhibitor I)
SPA17 (UniProt Q15506)	–	-0.047	–	0.01	-0.033	-0.018	-0.106	-0.076	-0.029	0
TAF1B (UniProt Q53T94)	–	-0.283	–	-0.123	-0.001	0.024	0.013	0.345	0.123	-0.061
SLC41A1 (UniProt Q8IVJ1)	0.176	–	-0.042	–	–	0.018	–	0.024	-0.014	-0.008
SNAP23 isoform 2 (UniProt O00161)	0.042	-0.019	0.27	-0.006	–	-0.071	-0.117	0.104	-0.08	0.057
SIN3B (UniProt O75182)	–	-0.167	–	-0.018	–	–	0.046	-0.071	0.132	–
SLC35A3 isoform 2 (UniProt Q9Y2D2)	-0.036	0.057	0.077	0.001	–	-0.166	-0.006	-0.036	-0.002	0.164
SKP2 (UniProt Q13309)	0.06	-0.053	-0.063	0.027	–	-0.023	-0.029	-0.027	0.044	-0.002
SIX5 (UniProt Q8N196)	-0.062	–	-0.05	–	-0.046	-0.034	–	–	–	-0.141
SNRPD2 (UniProt K7EJB5)	-0.076	0	-0.036	-0.106	–	-0.12	0.055	0.088	0.037	-0.03
STAR (UniProt P49675)	0.207	0.01	-0.192	-0.029	–	0.042	-0.058	-0.125	-0.035	-0.031
SLC12A6 isoform 2 (UniProt Q9UHW9)	0.013	–	0	–	–	-0.019	–	-0.139	-0.049	0.089
SMIM1 (UniProt B2RUZ4)	0.172	–	-0.145	–	-0.114	0.063	–	0.086	-0.016	-0.214
SPAG1 (UniProt Q07617)	–	-0.045	–	-0.089	1.01 (active)	-0.034	-0.063	–	–	0.042
SHB (UniProt Q15464)	0.003	–	0.033	–	–	-0.014	–	–	–	-0.067
SRC isoform 2 (UniProt P12931)	-0.073	–	0.028	–	0.102	-0.063	–	-0.018	-0.069	0.034
SZT2 (UniProt Q5T011)	0.043	–	-0.089	–	0.134	-0.013	–	-0.004	0.016	0.014
SLC22A18 (UniProt Q96BI1)	-0.008	0.043	-0.018	0.049	-0.147	–	-0.03	-0.062	0.004	–
SURF2 (UniProt Q15527)	–	0.087	–	-0.019	0.02	-0.004	0.022	0.051	0.074	0.035
